Only a selection was taken, and hits are over-represented in it overall.
Tgondii IFNg – T. gondii growth inhibition under IFN-gamma. Toxoplasma gondii growth in IFN-gamma-treated host cells; stronger effect = lower value. activity change, negative = inhibition, % (test concentration not listed). 69,000 compounds, 3.8% hits; in the data active = activity change below about -70%, passing the limit was not always enough;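 note: host cells are HeLa cells infected with Toxoplasma gondii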
An asterisk follows results filed as active; i = inactive; ! = repeats disagree.

SMILES | Tgondii IFNg
Cc1ccc(C2c3[nH]c4ccccc4c3CCN2C(=O)c2cc3ccccc3[nH]2)cc1 (configuration not stated) | -79*
O=C(c1cccc(Cl)c1)N1CCC2(CCCN2CC2CC2)CC1 | 0
Cn1cc(-c2cc3n(n2)CCC(=O)N3CC(=O)N2CCN(c3ccccn3)CC2)c2ccccc21 | 127
CCOC(=O)N1CCC(N2CCCC(C(=O)c3ccc4c5c(cccc35)CC4)C2)CC1 (configuration not stated) | -41
c1ccc2c(Cc3c[nH]c4ccccc34)c[nH]c2c1 | 10
COc1ccc(NC(=O)C(=O)NCCc2sc(-c3cccc(F)c3)nc2C)cc1 | 19
CCc1ccc(NC(=O)c2c(O)c3cccnc3n(-c3ccc(F)cc3)c2=O)cc1 | 80
CC(=O)N1CCCn2nc(C(=O)NCC3(CO)CCCC3)cc2C1 | 9
CCOC(=O)c1ccc(Nc2nnc(-n3nc(C)cc3C)c3ccccc23)cc1 | -85*
COc1cccc(CNC(=O)Cn2ncc3c(N4CCCCCC4)ncnc32)c1 | -51
COc1cc(C(=O)N2CCc3c([nH]c4ccccc34)C2c2ccc(Cl)cc2)cc(OC)c1OC (configuration not stated) | 1
CCOc1cccc(C2c3[nH]c4ccccc4c3CCN2C(=O)c2cccc(C)c2)c1 (configuration not stated) | -112*
Cc1cc(-c2cc(O)ccc2Cl)cc2nnc(Nc3ccc(OCCN4CCCC4)cc3)nc12 | -91*
COc1ccc2cc1Oc1ccc(cc1)C[C@H]1c3c(cc4c(c3Oc3cc5c(cc3OC)CCN(C)[C@@H]5C2)OCO4)CCN1C | -5
Cc1ccc(C(NC(=O)c2cc(CN3CCOCC3)c(C)o2)c2ccncc2)cc1C (configuration not stated) | -3
O=C([C@H]1[C@H](CO)[C@H]2Cn3c(ccc(C4=CCCCC4)c3=O)[C@@H]1N2Cc1nccs1)N1CCCCC1 | -4
Cc1cc(C(=O)N2CC[C@H]3[C@@H]2CCN3CC2CCOCC2)c(C)o1 | 110
COc1ccccc1OC(C)C(=O)Nc1sc(Cc2ccccc2)c(C)c1C(N)=O (configuration not stated) | -51
COc1cccc(OCC(O)CNC(=O)C2CCN(c3nc(C)c4ccccc4n3)CC2)c1 (configuration not stated) | -8
COc1ccc(-c2nc3c(s2)CN(C(=O)Nc2ccc(C)cc2Cl)CC3)cc1OC | 29
Cn1ccnc1SCC(=O)Nc1ccc(C(=O)N2CCCCC2)cc1 | -26
Cc1nc(C(F)(F)F)nc(NCC2(O)CCCNCC2)c1C (configuration not stated) | 0
O=c1/c(=C/c2ccccc2Cl)sc2nnc(-c3ccccc3)n12 | 8
CCN(CC)S(=O)(=O)c1ccc2c(c1)N(Cc1nc(-c3ccccc3)oc1C)C(=O)CS2 | -80*
COc1ccc2oc(=O)c(C(=O)Nc3c(C)n(C)n(-c4ccccc4)c3=O)cc2c1 | 29
SMILES | Tgondii IFNg
Cc1nc(-c2ccccc2)sc1CCNS(=O)(=O)c1ccccc1F | i
COc1ccccc1NC(=O)N1C[C@@H](O)COC[C@H]2O[C@H](CC(=O)N3CCC(Cc4ccccc4)CC3)CC[C@@H]21 | -9
Cc1oc(-c2ccc(NC(=O)Cc3ccc(F)cc3)cc2)nc1Cn1cccn1 | 11
Cn1cc(C(=O)N2CCN(c3nc4ccccc4s3)CC2)c2ccccc2c1=O | -15
N#C/C(=C/c1ccc(O)c(O)c1)C(=O)NCc1ccccc1 | -3
Nc1nccc2c1ncn2[C@@H]1O[C@H](CO)C(O)C1O (some centres not stated) | -3
COc1cccc(-n2cc(CN(C)CC3CCCC3)cn2)c1 | 4
CCOC(=O)c1cnn(-c2ncnc3sc4c(c23)CCN(C(=O)OCC)C4)c1N | 37
Fc1ccc(CSc2nnnn2-c2ccc3c(c2)OCO3)c(Cl)c1 | -72*
O=C(Nc1cccc(Cl)c1)c1ccccn1 | 221
Cc1ccc(NS(=O)(=O)c2cc3c4c(c2)CCN4C(=O)CC3)cc1C | -95*
O=C(NCc1ccc(F)cc1F)c1c(O)c2cccnc2n(-c2ccccc2)c1=O | 74
COc1ccc(CNC(=O)c2cncc(OC(C)C)c2)cc1OC | -70
CC(C)c1ccc(NC(=O)C2CC(=O)N(CCc3c[nH]c4ccc(F)cc34)C2)cc1 (configuration not stated) | -81*
COc1ccc2c(Oc3ccc(NC(=O)c4c(C)n(CC(C)(C)O)n(-c5ccccc5)c4=O)nc3)ccnc2c1 | -73*
CCOC(=O)CN1Cc2ccccc2C2(CCN(S(=O)(=O)N(C)C)CC2)C1 | -2
CCOc1ccc(C(=O)C2CCN(CC(=O)Nc3cccc(Cl)c3C)CC2)cc1 | -20
CCCCC1CCC(C(=O)Nc2cc(C)nn2-c2ncnc3c2cnn3-c2ccc(C)cc2C)CC1 (configuration not stated) | 21
Cc1ccccc1C(=O)NCCc1csc(-c2ccc(Cl)cc2)n1 | -32
Oc1[nH]c2ccccc2c1N=Nc1ccccc1 | 195
Cc1ccc(CN2CCC3(CC2)COCCN(c2ncccn2)C3)s1 | -2
Cc1nn(-c2ccccc2)nc1CNS(=O)(=O)c1cn(C)c(C)n1 | -32
COc1ccc(Cl)cc1C(=O)NCCc1sc(-c2ccc(F)cc2)nc1C | -102*
COc1ccc2[nH]c(C)c(C(=O)NCc3cc(Cl)c4c(c3)OCCCO4)c2c1 | -85*
COc1ccc2[nH]cc(C(=O)CCl)c2c1 | -26
SMILES | Tgondii IFNg
COc1ccc(C2(C(=O)N3CCCC(O)(CO)C3)CC2)cc1 (configuration not stated) | 4
COc1cccc(NC(=O)CSc2nc(N)c(-c3ccccc3)c(=O)[nH]2)c1 | 50
CCOc1cc2ncc(C#N)c(Nc3ccc(OCc4ccccn4)c(Cl)c3)c2cc1NC(=O)/C=C/CN(C)C | -81*
Cc1oc(-c2cccc(Cl)c2)nc1CN(C)S(=O)(=O)c1ccc(F)cc1 | -16
CCN(CCN1CCOCC1)C(=O)c1cccc2nccnc12 | -2
CN1C(=O)c2cc(NC(=O)c3cccc(F)c3)ccc2OC[C@@H]2O[C@H](CC(=O)NCC3CCCCC3)CC[C@@H]21 | -23
CC(C)CN1C(=O)N(Cc2ccccn2)C(=O)C12CCN(Cc1cccnc1)CC2 | 21
CCc1ccc(S(=O)(=O)N2CCC3(CC(C(=O)NC)=NO3)C2)cc1 (configuration not stated) | -3
COc1ccccc1N1CCN(Cc2nc(-c3ccc(Br)cc3)cs2)CC1 | -72*
CC1CCCN(C(=O)c2nc(-c3cccc(F)c3)n3c2CCCCC3)C1 (configuration not stated) | 3
COc1cc2c(c(OC)c1OC)-c1c(cc3c(c1OC)OCO3)C[C@H](C)[C@@H](C)C2 | -8
COc1cc2c(Oc3ccc(NC(=O)C4(C(=O)Nc5ccc(F)cc5)CC4)cc3F)ccnc2cc1OCCCN1CCOCC1 | -68
CCCn1c(=O)cc(N2CCN(C(=O)CC)CC2)c2cc(C)ccc21 | -76*
C[C@@H]1CN([C@@H](C)CO)C(=O)Cc2cc(NS(=O)(=O)c3ccc(Cl)cc3)ccc2O[C@H]1CN(C)C(=O)Nc1ccc(C(F)(F)F)cc1 | -25
Cc1cc(Cl)ccc1NC(=O)CSc1nnc(-c2ccncc2)o1 | 4
CC(C)N1CCO[C@H]2CN(C(=O)c3ccsc3)C[C@@H]21 | 43
COc1ccc(-c2cc(N)n(C)n2)cc1 | 111
COc1ccc(CN(C)C(=O)c2ccc(CSC)o2)cc1O | 1
CCOc1ccccc1NC(=O)N1CCC2(CC1)Nc1cc(F)ccc1-n1cccc12 | -11
CN(C)CCN1C2(CCN(Cc3nccs3)C2)c2ccccc2S1(=O)=O (configuration not stated) | 0
Cc1ccc2[nH]c(=O)cc(C(=O)NCCN3CCCCC3CO)c2c1 (configuration not stated) | -27
CCCN1C(=O)CCc2cc(NS(=O)(=O)c3ccccc3C(F)(F)F)ccc21 | 6
Cc1cnc(N)c(-c2ccc(S(C)(=O)=O)cc2)c1 | 3
